According to the supplement of paper PMC10849652:
Of roughly 8,800 targets only a part is listed; those with a hit were picked by preference. About 0.5% of all pairs of compound and target were hits.

Experiments:
Experiment in all cases: log2 fold change, soluble protein after heating vs DMSO (PISA); higher = thermal stabilisation; K562 lysate, 10 uM; active = over 0.2 and 3.5 SD of the protein, either way, in both replicates (recomputed)
[1] = compound: C[C@H](C1=CC=C(C=C1)C(=O)NC2=C3C=CNC3=NC=C2)N
In short: (§1)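 Soluble protein was defined as the supernatant remaining after 21,000xg for 90 min, following pooling of heated aliquots and adjustment to 0.5% NP-40 at 4°C. Before that, crude K562 extract at 1 mg/mL protein in PBS pH 7.4 with 1 mM MgCl2 was treated with 10 μM compound for 30 min and heated for 3 min across 48°C-58°C. Quantification used TMTpro 16plex LC-MS/MS with channel sums equalised, and values are log-two fold changes in thermal stability relative to solvent controls from duplicates.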

gandotinib = compound: Cc1cc(Nc2cc(CN3CCOCC3)c3nc(C)c(Cc4ccc(Cl)cc4F)n3n2)n[nH]1 [gandotinib]
In short: as §1

[2] = compound: Cc1cccc(CC(=O)N2CCc3c2ccc(-c2cn(C)c4ncnc(N)c24)c3F)n1
In short: as §1

crizotinib = compound: C[C@@H](Oc1cc(-c2cnn(C3CCNCC3)c2)cnc1N)c1c(Cl)ccc(F)c1Cl [crizotinib]
In short: as §1

doramapimod = compound: Cc1ccc(-n2nc(C(C)(C)C)cc2NC(=O)Nc2ccc(OCCN3CCOCC3)c3ccccc23)cc1 [doramapimod]
In short: as §1

pictilisib = compound: CS(=O)(=O)N1CCN(Cc2cc3nc(-c4cccc5[nH]ncc45)nc(N4CCOCC4)c3s2)CC1 [pictilisib]
In short: as §1

duvelisib = compound: C[C@H](Nc1ncnc2nc[nH]c12)c1cc2cccc(Cl)c2c(=O)n1-c1ccccc1 [duvelisib]
In short: as §1

bafetinib = compound: Cc1ccc(NC(=O)c2ccc(CN3CC[C@H](N(C)C)C3)c(C(F)(F)F)c2)cc1Nc1nccc(-c2cncnc2)n1 [bafetinib]
In short: as §1

tozasertib = compound: Cc1cc(Nc2cc(N3CCN(C)CC3)nc(Sc3ccc(NC(=O)C4CC4)cc3)n2)n[nH]1 [tozasertib]
In short: as §1

lapatinib = compound: CS(=O)(=O)CCNCc1ccc(-c2ccc3ncnc(Nc4ccc(OCc5cccc(F)c5)c(Cl)c4)c3c2)o1 [lapatinib]
In short: as §1

Measured: log2 fold change

UNC13A (UniProt Q9UPW8)
inactive: [1] -1.52 | gandotinib 0.331 | [2] 0.481

ZSCAN26 (UniProt Q16670)
Chain of UniProt Q16670 (Q16670 whole entry, looked up): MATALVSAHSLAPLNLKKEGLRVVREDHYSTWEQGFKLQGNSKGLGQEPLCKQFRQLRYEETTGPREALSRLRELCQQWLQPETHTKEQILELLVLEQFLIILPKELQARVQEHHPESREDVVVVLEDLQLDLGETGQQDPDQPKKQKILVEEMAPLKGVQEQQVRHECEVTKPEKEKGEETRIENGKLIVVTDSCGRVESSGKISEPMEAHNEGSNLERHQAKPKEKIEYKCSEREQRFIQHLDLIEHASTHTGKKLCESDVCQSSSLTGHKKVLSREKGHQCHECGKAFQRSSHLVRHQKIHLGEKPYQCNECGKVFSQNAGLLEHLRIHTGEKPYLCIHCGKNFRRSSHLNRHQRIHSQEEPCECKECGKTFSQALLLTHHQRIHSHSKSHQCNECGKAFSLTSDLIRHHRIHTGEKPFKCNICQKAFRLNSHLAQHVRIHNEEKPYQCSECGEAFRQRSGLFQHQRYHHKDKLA
inactive: crizotinib -0.025 | doramapimod 0.102

URGCP (UniProt Q8TCY9)
Chain of UniProt Q8TCY9 (Q8TCY9 whole entry, looked up): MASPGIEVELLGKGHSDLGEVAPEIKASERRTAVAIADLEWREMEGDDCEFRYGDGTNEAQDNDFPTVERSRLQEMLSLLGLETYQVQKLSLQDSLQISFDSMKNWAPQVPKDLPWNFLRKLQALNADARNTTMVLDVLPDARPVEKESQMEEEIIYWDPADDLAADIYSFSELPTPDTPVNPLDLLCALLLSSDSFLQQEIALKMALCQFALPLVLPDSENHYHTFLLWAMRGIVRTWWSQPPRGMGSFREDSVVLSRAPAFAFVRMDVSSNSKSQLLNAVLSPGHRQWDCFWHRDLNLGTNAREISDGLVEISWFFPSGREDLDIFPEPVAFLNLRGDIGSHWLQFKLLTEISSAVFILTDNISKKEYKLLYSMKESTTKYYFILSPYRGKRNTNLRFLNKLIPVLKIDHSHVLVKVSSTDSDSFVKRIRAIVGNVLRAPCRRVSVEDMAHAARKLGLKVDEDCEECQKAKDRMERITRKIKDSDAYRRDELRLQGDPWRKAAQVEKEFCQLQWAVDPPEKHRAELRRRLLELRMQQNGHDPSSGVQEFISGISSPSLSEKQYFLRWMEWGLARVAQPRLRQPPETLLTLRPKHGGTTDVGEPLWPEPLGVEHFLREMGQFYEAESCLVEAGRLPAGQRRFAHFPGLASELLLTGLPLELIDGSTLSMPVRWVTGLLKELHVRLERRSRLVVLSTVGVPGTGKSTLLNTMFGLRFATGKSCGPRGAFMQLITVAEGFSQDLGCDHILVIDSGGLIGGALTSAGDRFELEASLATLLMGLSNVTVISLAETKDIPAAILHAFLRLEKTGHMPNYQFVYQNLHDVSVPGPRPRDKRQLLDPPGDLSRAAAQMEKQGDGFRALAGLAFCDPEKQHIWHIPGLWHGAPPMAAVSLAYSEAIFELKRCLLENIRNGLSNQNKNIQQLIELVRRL
inactive: pictilisib -0.025 | duvelisib 0.158 | bafetinib -0.137

YBEY (UniProt P58557)
Chain of UniProt P58557 (P58557 whole entry, looked up): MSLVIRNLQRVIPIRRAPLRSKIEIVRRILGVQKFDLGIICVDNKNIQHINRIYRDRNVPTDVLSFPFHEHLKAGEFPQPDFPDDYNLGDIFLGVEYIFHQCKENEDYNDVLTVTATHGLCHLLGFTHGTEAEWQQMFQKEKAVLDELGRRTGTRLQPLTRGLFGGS
inactive: duvelisib 0.049 | tozasertib 0.035

VPS72 (UniProt Q15906)
Chain of UniProt Q15906 (Q15906 whole entry, looked up): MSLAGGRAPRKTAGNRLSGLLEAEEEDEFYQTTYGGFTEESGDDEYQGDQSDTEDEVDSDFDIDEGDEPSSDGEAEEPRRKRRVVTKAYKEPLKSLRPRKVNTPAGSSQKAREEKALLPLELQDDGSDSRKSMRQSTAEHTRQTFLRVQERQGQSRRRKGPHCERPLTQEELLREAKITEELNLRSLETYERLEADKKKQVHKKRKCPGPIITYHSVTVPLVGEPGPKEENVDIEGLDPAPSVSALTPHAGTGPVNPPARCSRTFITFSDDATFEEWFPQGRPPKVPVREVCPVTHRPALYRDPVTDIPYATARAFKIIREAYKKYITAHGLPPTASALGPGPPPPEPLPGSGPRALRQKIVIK
inactive: lapatinib 0.025 | crizotinib 0.005 | [1] -0.099 | duvelisib 0.001 | gandotinib 0.031 | tozasertib 0.059 | doramapimod -0.023 | [2] 0.136

UNKL (UniProt E9PDK2)
inactive: pictilisib -0.113 | crizotinib -0.078 | duvelisib 0.184 | tozasertib -0.039 | doramapimod 0.07 | bafetinib -0.041
